{"source": "PubChem BioAssay AID1851", "about": "(National Center for Advancing Translational Sciences (NCATS), 2009)", "note": "About 5,800 (36%) of roughly 16,000 compounds were called active. Not shown: some 23% with an inconclusive outcome. This is one part of the list. A number with no mark means an inactive call. Calls follow the shape of the dose curve; as a rule, active = well fitted curve in the direction sought with a large enough effect; inconclusive = small, poorly fitted or top-dose-only effect, or effect the other way; inactive = no such curve, though single readings can be large or run the other way. % is scaled to controls: 0 for no effect and ±100 for the full control effect."}
{"biological_target": "Cytochrome P450 2C19 (Homo sapiens) (UniProt P33261)", "sequence (P33261 whole entry, looked up)": "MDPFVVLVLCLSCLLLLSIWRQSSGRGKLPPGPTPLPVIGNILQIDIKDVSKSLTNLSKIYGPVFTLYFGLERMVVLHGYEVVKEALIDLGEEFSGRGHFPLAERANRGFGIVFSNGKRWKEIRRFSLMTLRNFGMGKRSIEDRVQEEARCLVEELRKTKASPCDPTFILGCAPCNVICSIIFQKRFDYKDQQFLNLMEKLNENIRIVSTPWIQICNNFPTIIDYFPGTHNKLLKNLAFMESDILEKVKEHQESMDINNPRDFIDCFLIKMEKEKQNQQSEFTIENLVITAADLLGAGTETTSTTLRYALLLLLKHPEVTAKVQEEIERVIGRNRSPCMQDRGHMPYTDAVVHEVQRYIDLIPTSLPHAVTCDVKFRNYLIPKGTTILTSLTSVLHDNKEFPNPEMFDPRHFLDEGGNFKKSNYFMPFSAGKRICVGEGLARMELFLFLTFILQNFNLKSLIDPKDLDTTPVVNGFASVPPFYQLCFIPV", "assay": "Cytochrome panel assay with activity outcomes", "conditions": "recombinant CYP, pro-luciferin dealkylation, luminescence, p450-cyp2c19; series mostly up to 57.1 µM"}
{"smiles": "O=c1cc(CO)oc(CN2CCCC2)c1O", "AC50": "inactive"}
{"smiles": "COc1ccc(N=C2S/C(=C\\c3ccc(C)s3)C(=O)N2CC(C)C)cc1", "AC50": "inactive"}
{"smiles": "CC(=O)Nc1cccc(C(=O)OCc2ccc(C(=O)Oc3ccc(Cl)cc3)cc2)c1", "AC50": "4.47 µM (active)"}
{"smiles": "CCOC(=O)/C(C#N)=C\\c1ccc(OCC(=O)Nc2ccc(C)cc2C)c(OC)c1", "AC50": "2.82 µM (active)"}
{"smiles": "c1ccc(-c2ccc(C3=Nn4c(Cn5nnc6ccccc65)nnc4SC3)cc2)cc1", "AC50": "14.1 µM (active)"}
{"smiles": "CNC[C@H](O)[C@H](O)[C@H](O)[C@H](O)CO", "AC50": "inactive"}
{"smiles": "Clc1cccc(N/N=C/c2ccc(N3CCOCC3)cc2)c1", "AC50": "10 µM (active)"}
{"smiles": "C[C@@H](C1=C(CCN(C)C)Cc2ccccc21)c1ccccn1", "AC50": "2.51 µM (active)"}
{"smiles": "O=C(c1ccc2c(c1)OCCO2)C1CCN(S(=O)(=O)c2ccccc2F)CC1", "AC50": "3.16 µM (active)"}
{"smiles": "CO[C@H]1COC(=O)CCC[C@@H](C)[C@H](OC)COC(=O)[C@H]2CCCN2C(=O)C/C=C\\[C@@H]1C", "activity, negative = inhibition": "-20.1% [at 11.4 µM]"}
{"smiles": "CCOC(=O)CNS(=O)(=O)c1cc(-c2nn(C)c(=O)c3ccccc23)ccc1C", "AC50": "3.16 µM (active)"}
{"smiles": "COC(=O)[C@@]1(Cc2ccccc2)[C@H]2c3cc(C(=O)N4CCCC4)n(Cc4ccsc4Br)c3C[C@H]2CN1C(=O)c1ccccc1", "AC50": "2.51 µM (active)"}
{"smiles": "CCc1nc(SCC(=O)NNC(=O)C2CCCCC2)c2ccccc2n1", "AC50": "inactive"}
{"smiles": "COc1cc(CNCc2cccs2)cc(Br)c1OC", "AC50": "2.51 µM (active)"}
{"smiles": "COc1cccc(=O)c2c(C)n(-c3cc(C)cc(C)c3)c(C)c12", "AC50": "1 µM (active)"}
{"smiles": "COCCNc1ccnc(-c2c(C)noc2C)n1", "AC50": "inactive"}
{"smiles": "Cn1cc(/C=C2/SC(=O)N(CC(=O)Nc3ccc4c(c3)OCO4)C2=O)c2ccccc21", "AC50": "0.794 µM (active)"}
{"smiles": "N=C(N)N1CCc2ccccc2C1", "AC50": "inactive"}
{"smiles": "CCN(CC)C(=O)CSc1nc2ccc(NC(=O)CSc3nnc(COc4ccccc4C)n3C)cc2s1", "AC50": "2.82 µM (active)"}
{"smiles": "Cc1ccc(C(=O)N2CCN(c3cc(=O)[nH]nc3-c3ccccc3)CC2)cc1", "AC50": "20 µM (active)"}
{"smiles": "Cn1c(=O)n(CCC(=O)O)c2ccccc21", "AC50": "inactive"}
{"smiles": "O=C(c1ccc(C(F)(F)F)cc1)c1c[nH]c(C(=O)NCCCn2ccnc2)c1", "AC50": "0.631 µM (active)"}
{"smiles": "COc1ccc(CNc2ncnc3ccc(-c4ccccc4CN(C)C)cc23)c(OC)c1", "AC50": "15.8 µM (active)"}
{"smiles": "CN(C)c1ccc(-c2nc(N3CCNCC3)c3ccccc3n2)cc1", "AC50": "15.8 µM (active)"}
{"smiles": "O=C(NCCc1ccccn1)c1cc(C(=O)C2CCCCC2)c[nH]1", "AC50": "inactive"}
{"smiles": "CCCCC(=O)Nc1ccc(C)c(O)c1", "AC50": "15.8 µM (active)"}
{"smiles": "CC[C@@H]1OC(=O)[C@H](C)[C@H](O[C@@H]2C[C@](C)(OC)[C@H](O)[C@H](C)O2)[C@H](C)[C@H](O[C@@H]2O[C@@H](C)C[C@@H](N(C)C)[C@@H]2O)[C@](C)(O)C[C@H](C)C(=NOCOCCOC)[C@H](C)[C@H](O)[C@]1(C)O", "AC50": "inactive"}
{"smiles": "Cc1ccc(/C=C/C2=Cc3c(sc(NC(=O)CSc4n[nH]c(N)n4)c3C#N)C(C)(C)C2)o1", "AC50": "4.47 µM (active)"}
{"smiles": "CC(C)=C[C@H]1[C@@H](C(=O)Oc2ccccc2C(C)C)C1(C)C", "AC50": "1.26 µM (active)"}
{"smiles": "O=C(CSCc1ccccc1Cl)NNC(=S)Nc1ccccc1", "AC50": "2.24 µM (active)"}
{"smiles": "CC[N+](CC)(CC)CCOc1ccc(/C=C\\c2ccccc2)cc1", "AC50": "inactive"}
{"smiles": "CCN(CC)c1ccc(SS(=O)(=O)O)cc1", "AC50": "7.08 µM (active)"}
{"smiles": "COc1ccc(NC(=O)C2CCN(C(=O)c3cccs3)CC2)c(OC)c1", "AC50": "inactive"}
{"smiles": "CC(C)(C)NC[C@@H](O)COc1ccccc1C1CCCC1", "activity, negative = inhibition": "-24.6% [at 25.6 µM]"}
{"smiles": "O=S(=O)(/N=C(\\Sc1ccccc1)c1ccccc1)c1ccc(Cl)cc1", "AC50": "15.8 µM (active)"}
{"smiles": "CC(C)C(=O)Cc1ccc2ccccc2n1", "activity, negative = inhibition": "6.88% [at 11.4 µM]"}
{"smiles": "Cc1cccc(C)c1NC(=O)CN1CCN(CCCC(c2ccc(F)cc2)c2ccc(F)cc2)CC1", "AC50": "inactive"}
{"smiles": "O=[N+]([O-])c1ccc(CSc2ncnc3c2ncn3[C@@H]2O[C@@H](CO)[C@@H](O)[C@H]2O)cc1", "AC50": "inactive"}
{"smiles": "NC(=NCc1ccccc1)NC(=O)c1nc(Cl)c(N)nc1N", "AC50": "inactive"}
{"smiles": "CCc1ccc(CSc2nccn2-c2ccccc2)cc1", "AC50": "1.58 µM (active)"}
{"smiles": "O=C(O)c1nnsc1-c1ccc(-c2snnc2C(=O)O)cc1", "activity, negative = inhibition": "-40.8% [at 11.4 µM]"}
{"smiles": "CC1CC/C(=C\\c2ccc3c(c2)OCO3)C(=O)/C1=C/c1ccc2c(c1)OCO2", "note": "(stereo not drawn)", "AC50": "2.82 µM (active)"}
{"smiles": "CCOc1ccccc1Oc1coc2cc(OC)ccc2c1=O", "AC50": "2.82 µM (active)"}
{"smiles": "NCCc1nc(-c2nc(C(=O)O)cs2)cs1", "activity, negative = inhibition": "-18.8% [at 11.4 µM]"}
{"smiles": "COC(=O)CNC(c1ccccc1Cl)c1cc(Br)ccc1NC(=O)CCN1CCOCC1", "note": "(stereo not drawn)", "AC50": "28.2 µM (active)"}
{"smiles": "OCCNc1ncnc2c1ncn2[C@@H]1O[C@@H](CO)[C@H](O)[C@@H]1O", "activity, negative = inhibition": "32.5% [at 11.4 µM]"}
{"smiles": "O=C(NC12CC3CC(CC(C3)C1)C2)C12CC3CC(C1)CC(n1cnc(Cl)n1)(C3)C2", "AC50": "8.91 µM (active)"}
{"smiles": "CC1(C)CCCN(C(=O)c2coc(=O)c(Br)c2)C1", "AC50": "inactive"}
{"smiles": "O=C(Nc1ccccc1C(=O)O)c1ccc2ccccc2n1", "AC50": "inactive"}
{"smiles": "COc1ccc(NC(=O)CSc2nncn2C)c([N+](=O)[O-])c1", "AC50": "31.6 µM (active)"}
{"smiles": "CO[C@@H]1COC(=O)CC=C[C@@H](C)[C@@H]2C=C[C@@H](O)[C@@H](COC(=O)C/C=C\\[C@H]1C)O2", "activity, negative = inhibition": "-8% [at 11.4 µM]"}
{"smiles": "O=C(N/N=C/c1ccc([N+](=O)[O-])o1)c1cc(-c2ccncc2)nc2ccccc12", "AC50": "2.82 µM (active)"}
{"smiles": "CCNc1ncc2ncc(=O)n(CCc3ccccc3)c2n1", "AC50": "0.631 µM (active)"}
{"smiles": "CN1CCN(c2ncc3ncc(=O)n(C[C@H]4CCCO4)c3n2)CC1", "AC50": "inactive"}
{"smiles": "Cc1ccc(C)c(S(=O)(=O)N2CCC(c3nc4c(nnn4Cc4ccc(F)cc4)c(=O)[nH]3)CC2)c1", "AC50": "4.47 µM (active)"}
{"smiles": "O=C(O)[C@H]1C[C@@H](CP(=O)(O)O)CCN1", "AC50": "7.94 µM (active)"}
{"smiles": "CCOC(=O)c1sc(NC(=O)CSc2n[nH]c(-c3ccc(Cl)cc3Cl)n2)c(C#N)c1C", "AC50": "2.24 µM (active)"}
{"smiles": "Oc1ccc([C@@H]2CNCCc3c2cc(O)c(O)c3Cl)cc1", "AC50": "inactive"}
{"smiles": "O=c1c(C=Nc2cccc(C(F)(F)F)c2)c[nH]n1-c1cccc(Cl)n1", "AC50": "inactive"}
{"smiles": "COc1cccc(Nc2ncc3nc(-c4cc(F)cc(F)c4)c(=O)n(CCC#N)c3n2)c1", "AC50": "inactive"}
{"smiles": "Fc1cccc(C2NC(=S)NC3=C2N2CCC3CC2)c1", "note": "(stereo not drawn)", "AC50": "inactive"}
{"smiles": "COc1ccc(NC(=O)N2CCCC3(CCN(C(=O)c4cc(C(F)(F)F)cc(C(F)(F)F)c4)CC3)C2)cc1", "AC50": "inactive"}
{"smiles": "CN(C)Cc1ccccc1-c1nc(N(C)Cc2ccco2)c2ccccc2n1", "AC50": "inactive"}
{"smiles": "CCC1C(=O)OCC1Cc1cncn1C", "note": "(stereo not drawn)", "AC50": "7.94 µM (active)"}
{"smiles": "Cc1ccccc1-c1nc(NC2CC2)c2ccccc2n1", "AC50": "inactive"}
{"smiles": "Cc1ccc(-n2c(C)cc(/C=C(\\C#N)C(=O)NCC3CCCO3)c2C)cc1", "note": "(stereo not drawn)", "AC50": "3.16 µM (active)"}
{"smiles": "O=Nc1c(O)n(Cc2ccc(Cl)cc2)c2ccccc12", "AC50": "0.794 µM (active)"}
{"smiles": "C[C@@H]1C[C@H]2[C@H]3C[C@@H](F)C4=CC(=O)C=C[C@]4(C)[C@@]3(Cl)[C@@H](O)C[C@@]2(C)[C@@H]1C(=O)COC(=O)C(C)(C)C", "AC50": "inactive"}
{"smiles": "CCCCNC(=O)NC1C(NC(=O)NCCCC)N(C)C(=O)N1C", "note": "(stereo not drawn)", "AC50": "inactive"}
{"smiles": "COCCNC(=O)c1cc2c3ccccc3n(C)c2s1", "AC50": "11.2 µM (active)"}
{"smiles": "CCC(C)C(NC(=O)OCc1ccccc1)C(=O)OCN1C(=O)c2ccccc2C1=O", "note": "(stereo not drawn)", "AC50": "3.16 µM (active)"}
{"smiles": "CCc1ccc2c(c1)cc(CN(C(=S)Nc1cccc(C)c1)C1CC1)c1nnnn12", "AC50": "2.24 µM (active)"}
{"smiles": "O=C(C[C@@H](c1ccccc1)N1CCCCC1)c1ccccc1", "AC50": "2.51 µM (active)"}
{"smiles": "O=S(=O)(c1ccccc1)N1CCC2(CCCN(c3ncccn3)C2)CC1", "AC50": "0.398 µM (active)"}
{"smiles": "CCOC(=O)c1[nH]c(COC(=O)CCOc2ccccc2OC)c(C(=O)OCC)c1C", "AC50": "4.47 µM (active)"}
{"smiles": "COc1ccc(OC)c(NC(=O)CC(Cc2ccccc2OC)C(=O)O)c1", "note": "(stereo not drawn)", "AC50": "inactive"}
{"smiles": "Cc1cc(C)c(S(=O)(=O)Nc2cccc(C(F)(F)F)c2)c(C)c1", "AC50": "3.16 µM (active)"}
{"smiles": "COc1cccc(-c2cncnc2NCc2ccccc2)c1", "AC50": "1.58 µM (active)"}
{"smiles": "C=CCN(CC=C)CC(O)Cn1c2ccccc2c2ccccc21", "note": "(stereo not drawn)", "AC50": "0.562 µM (active)"}
{"smiles": "Cc1nc2cnc(N3CCNCC3)nc2n(-c2ccccc2)c1=O", "AC50": "inactive"}
{"smiles": "COc1ccc2[nH]cc(CCNc3ccnc(-c4c(C)noc4C)n3)c2c1", "AC50": "1.58 µM (active)"}
{"smiles": "COC(=O)[C@@]1(Cc2ccccc2)[C@H]2c3cc(C(=O)N4CCCC4)n(Cc4cccc5ccccc45)c3C[C@H]2CN1C(=O)c1ccccc1", "AC50": "2.51 µM (active)"}
{"smiles": "C[C@@H](CCC(=O)O)C(=O)O", "activity, negative = inhibition": "30.5% [at 11.4 µM]"}
{"smiles": "CC(=O)N1CCC2(CC1)CCN(C(=O)Nc1cccc(F)c1)CC2", "AC50": "inactive"}
{"smiles": "COC(=O)N1CCC2(CCCN(Cc3nccs3)C2)CC1", "AC50": "20 µM (active)"}
{"smiles": "CC(=O)OCC1=C(C(=O)O)N2C(=O)[C@@H](NC(=O)CSc3ccncc3)[C@@H]2SC1", "AC50": "inactive"}
{"smiles": "O=C(CSCc1ccccc1)Nc1ccc(S(=O)(=O)N2CCOCC2)cc1", "AC50": "17.8 µM (active)"}
{"smiles": "CN1CCN(c2ncncc2-c2cccnc2)CC1", "AC50": "inactive"}
{"smiles": "CN1CCN(c2ncc3nc(CCc4ccccc4)c(=O)n(C)c3n2)CC1", "AC50": "inactive"}
{"smiles": "Cc1noc(C)c1-c1nc(NC2CCNCC2)c2ccccc2n1", "AC50": "inactive"}
{"smiles": "CCOc1cc(CNCCCN2CCOCC2)cc(Br)c1OCC(=O)Nc1cccc(C(F)(F)F)c1", "AC50": "inactive"}
{"smiles": "Cc1cc(C)cc(N(C(=O)Cc2cccs2)C(C(=O)NC2CCCCC2)c2ccccn2)c1", "note": "(stereo not drawn)", "AC50": "15.8 µM (active)"}
{"smiles": "CCSc1nc2sc3c(c2c(=O)[nH]1)CC(C)(CC)OC3", "note": "(stereo not drawn)", "AC50": "inactive"}
{"smiles": "N[C@@H](Cc1ccc(O)c(O)c1)C(=O)O", "AC50": "inactive"}
{"smiles": "Clc1ccccc1-c1nc(Nc2ccncc2)c2ccccc2n1", "AC50": "5.01 µM (active)"}
{"smiles": "O=C1CCCC2=C1C(c1ccc(OS(=O)(=O)c3ccc(Cl)cc3)cc1)C1=C(CCCC1=O)O2", "AC50": "3.98 µM (active)"}
{"smiles": "CO[C@@H]1COC(=O)CC=C[C@@H](C)[C@@H]2C=C[C@H](O)[C@@H](COC(=O)C/C=C\\[C@H]1C)O2", "activity, negative = inhibition": "-32.3% [at 11.4 µM]"}
{"smiles": "Cc1cccc(CNc2nc(-c3cccc(NS(C)(=O)=O)c3)nc3ccccc23)c1", "AC50": "2.51 µM (active)"}
